Experimental data reported in PubChem BioAssay (NCATS).
Inconclusive results are not listed. Activity calls are given as the source filed them. Calls follow the shape of the dose curve; as a rule, active = well fitted activation curve with a large enough effect in the main read-out, with a control signal flat (not every such curve was filed as active); inconclusive = small, poorly fitted or top-dose-only effect, or effect the other way, or a change in a side signal; inactive = flat fitted curve, though single readings scatter.

What follows are compounds tested against 3',5'-cyclic-AMP phosphodiesterase 4B (Homo sapiens) (UniProt Q07343) (assay: qHTS Assay for Inhibitors of PDE-IV (AID 607)). Conditions: HEK293 ACTOne CNG channel cells, membrane potential fluorescence; series mostly up to 22.9 µM.
Sequence of 3',5'-cyclic-AMP phosphodiesterase 4B (Homo sapiens) (Q07343 whole entry, looked up): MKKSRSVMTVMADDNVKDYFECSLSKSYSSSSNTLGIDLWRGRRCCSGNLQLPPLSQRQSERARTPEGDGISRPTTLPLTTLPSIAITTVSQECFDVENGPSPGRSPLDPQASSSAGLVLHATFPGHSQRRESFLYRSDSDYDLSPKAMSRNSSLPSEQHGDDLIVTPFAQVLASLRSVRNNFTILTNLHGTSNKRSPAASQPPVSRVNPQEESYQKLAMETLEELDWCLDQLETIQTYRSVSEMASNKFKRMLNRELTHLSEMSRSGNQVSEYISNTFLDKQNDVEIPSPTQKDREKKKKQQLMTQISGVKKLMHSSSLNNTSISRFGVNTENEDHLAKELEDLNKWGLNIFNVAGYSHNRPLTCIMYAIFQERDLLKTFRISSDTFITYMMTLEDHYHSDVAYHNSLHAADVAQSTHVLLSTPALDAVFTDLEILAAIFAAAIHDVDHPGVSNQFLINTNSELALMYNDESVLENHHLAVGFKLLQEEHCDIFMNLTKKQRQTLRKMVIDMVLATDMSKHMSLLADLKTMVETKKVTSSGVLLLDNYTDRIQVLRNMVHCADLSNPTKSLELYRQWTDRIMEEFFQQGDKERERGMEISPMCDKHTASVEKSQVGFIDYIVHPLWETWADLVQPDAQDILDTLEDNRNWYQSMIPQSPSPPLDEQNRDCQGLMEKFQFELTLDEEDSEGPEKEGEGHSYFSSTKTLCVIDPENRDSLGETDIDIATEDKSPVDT
Outline: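 ACTOne HEK293 cells carry a modified cAMP-gated CNG channel and express endogenous PDE4; plated 1000 cells/well, compounds up to 22.9 uM final. Membrane-potential dye fluorescence (ex 535/em 590) was read; parental cells received 10 uM forskolin + 100 uM RO 20-1724.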

outcome, inactive:
COC(=O)[C@@]1(Cc2ccc(OC)cc2)[C@H]2c3cc(C(=O)N4CCCC4)n(CCO)c3C[C@H]2CN1C(=O)c1ccccc1, C[C@@H](C(=O)NCc1ccccc1)[C@@H]1C[C@@]1(C)[C@@H](NC(=O)OCc1ccccc1)c1ccccc1, COc1ccc(NC(=O)CCCCC#Cc2ccccc2)cc1
